Data taken from PubChem BioAssay.
Values joined by “and” are separate entries in the source; they are usually repeats but may differ in a detail not shown here. Equal entries are not always repeated.

Assay: viability loss with induced miR-34 in A549 – imaging, A549 dox-inducible miR-34, nuclei and caspase counts, primary screen (AID 1347080); also: test concentration not given here
Details: A549 miR-34 inducible, Hoechst nuclei count, 48 h; measured here: total cells with miR-34 induction; stronger effect = lower value

Row | SMILES | cell count
1 | NC1[C@H]2CN(c3nc4c(cc3F)c(=O)c(C(=O)O)cn4-c3ccc(F)cc3F)C[C@@H]12 (stereo partly drawn) | 3150
2 | CCn1c(=O)c2c(nc(C=Cc3ccc(OC)c(OC)c3)n2C)n(CC)c1=O | 8640
3 | COc1ccc(CCN(C)CCCC(C#N)(c2cc(OC)c(OC)c(OC)c2)C(C)C)cc1OC (stereo not drawn) | 9650 and 5610
4 | N[C@@H](CC(=O)O)C(=O)O | 10800
5 | C[C@]12CCC(=O)C=C1CC[C@@H]1[C@@H]2CC[C@@]2(C)[C@H]1CC[C@]2(O)C(=O)CO | 8610
6 | O=c1[nH]c(=O)n([C@H]2C[C@H](O)[C@@H](CO)O2)cc1Br | 7520
7 | CC1=C(CC(=O)O)c2cc(F)ccc2/C1=C\c1ccc(S(C)(=O)=O)cc1 | 9240
8 | CCN1CCc2nc(N)oc2CC1 | 10300
9 | NC(CO)(CO)CO | 8750
10 | NC(=O)c1cn(Cc2c(F)cccc2F)nn1 | 10500 and 8320
11 | CSc1ccc(C(=O)c2[nH]c(=O)[nH]c2C)cc1 | 8650
12 | CC(=O)Oc1cc(C(F)(F)F)ccc1C(=O)O | 8780 and 8310
13 | NC(N)=NCCC[C@H](N)C(=O)O | 10400
14 | COC(=O)C1=C(C#N)NC(C)=C(C(=O)OC(C)C)C1c1cccc([N+](=O)[O-])c1 (stereo not drawn) | 7820
15 | CCCCCCCCCCCCCCCCO | 8310
16 | O=C1NC(=O)[C@@]2(CCOc3ccc(F)cc32)N1 | 9980
17 | COc1cc(C)c(C=CC(C)=CC=CC(C)=CC(=O)O)c(C)c1C | 6840
18 | C[N+](C)(C)CCOC(=O)CCC(=O)OCC[N+](C)(C)C | 9370 and 9270
19 | Cc1nc2c([nH]1)c(=O)n(C)c(=O)n2Cc1ccco1 | 10100 and 8410
20 | OCCN1CCN(CC/C=C2/c3ccccc3Sc3ccc(C(F)(F)F)cc32)CC1 | 6940

Row | SMILES | cell count
21 | CC(C)(C)c1ccc(C(=O)CCCN2CCC(OC(c3ccccc3)c3ccccc3)CC2)cc1 | 1290
22 | Nc1cc(=O)[nH]c(N)n1 | 9880
23 | CC(=O)[C@@]1(O)CC[C@H]2[C@@H]3CCC4=CC(=O)CC[C@]4(C)[C@H]3CC[C@@]21C | 8400 and 8890
24 | COc1cc(C=O)ccc1O | 7990
25 | COC(=O)C1=C(C)NC(C)=C(C(=O)OC(C)(C)CN(C)CCC(c2ccccc2)c2ccccc2)C1c1cccc([N+](=O)[O-])c1 (stereo not drawn) | 1980 and 4820
26 | CCC(=O)c1ccc2c(c1)N(CCCN(C)C)c1ccccc1S2 | 1900
27 | COC(=O)C(c1ccccc1Cl)N1CCc2sccc2C1 (stereo not drawn) | 7680
28 | OCCN1CCN(CCCN2c3ccccc3C=Cc3ccccc32)CC1 | 8600
29 | CCNC(=O)N1CCN(CCCC(c2ccc(F)cc2)c2ccc(F)cc2)CC1 | 6860
30 | C(=C\c1ccccc1)/CN1CCN(C(c2ccccc2)c2ccccc2)CC1 | 7700 and 8780
31 | Nc1cccc2c1CN(C1CCC(=O)NC1=O)C2=O (stereo not drawn) | 8240
32 | COC(=O)[C@@H](N)Cc1ccc(O)c(O)c1 | 9830
33 | CCCCc1ncc(/C=C(\Cc2cccs2)C(=O)O)n1Cc1ccc(C(=O)O)cc1 | 10200 and 8890
34 | O=C(O)CN(CCOCCOCCN(CC(=O)O)CC(=O)O)CC(=O)O | 9820
35 | CCCCCCCCCCCCCCC[C@H](O)[C@@H](N)CO | 5120
36 | O=C(O)CP(=O)(O)O | 9620
37 | N[C@@H](COP(=O)(O)O)C(=O)O | 10100 and 7700
38 | O=S(=O)(O)Oc1ccc(C(c2ccc(OS(=O)(=O)O)cc2)c2ccccn2)cc1 | 8720
39 | CCN(CC)CCCN(c1ccccc1)C1Cc2ccccc2C1 | 8050

Same assay, conditions: A549 miR-34 inducible, Hoechst nuclei count, 48 h; measured here: total cells without miR-34 induction

Row | SMILES | cell count
40 | NC1[C@H]2CN(c3nc4c(cc3F)c(=O)c(C(=O)O)cn4-c3ccc(F)cc3F)C[C@@H]12 (stereo partly drawn) | 2330
41 | CCn1c(=O)c2c(nc(C=Cc3ccc(OC)c(OC)c3)n2C)n(CC)c1=O | 9700
42 | COc1ccc(CCN(C)CCCC(C#N)(c2cc(OC)c(OC)c(OC)c2)C(C)C)cc1OC (stereo not drawn) | 9490 and 5880
43 | N[C@@H](CC(=O)O)C(=O)O | 10700
44 | C[C@]12CCC(=O)C=C1CC[C@@H]1[C@@H]2CC[C@@]2(C)[C@H]1CC[C@]2(O)C(=O)CO | 8590
45 | O=c1[nH]c(=O)n([C@H]2C[C@H](O)[C@@H](CO)O2)cc1Br | 9790
46 | CC1=C(CC(=O)O)c2cc(F)ccc2/C1=C\c1ccc(S(C)(=O)=O)cc1 | 9260
47 | CCN1CCc2nc(N)oc2CC1 | 10100
48 | NC(CO)(CO)CO | 9620
49 | NC(=O)c1cn(Cc2c(F)cccc2F)nn1 | 10000 and 8930
50 | CSc1ccc(C(=O)c2[nH]c(=O)[nH]c2C)cc1 | 8940
51 | CC(=O)Oc1cc(C(F)(F)F)ccc1C(=O)O | 10600 and 8430
52 | NC(N)=NCCC[C@H](N)C(=O)O | 10700
53 | COC(=O)C1=C(C#N)NC(C)=C(C(=O)OC(C)C)C1c1cccc([N+](=O)[O-])c1 (stereo not drawn) | 8010
54 | CCCCCCCCCCCCCCCCO | 9230
55 | O=C1NC(=O)[C@@]2(CCOc3ccc(F)cc32)N1 | 10300
56 | COc1cc(C)c(C=CC(C)=CC=CC(C)=CC(=O)O)c(C)c1C | 8080
57 | C[N+](C)(C)CCOC(=O)CCC(=O)OCC[N+](C)(C)C | 9380 and 10400
58 | Cc1nc2c([nH]1)c(=O)n(C)c(=O)n2Cc1ccco1 | 10800 and 9310
59 | OCCN1CCN(CC/C=C2/c3ccccc3Sc3ccc(C(F)(F)F)cc32)CC1 | 6310

Row | SMILES | cell count
60 | CC(C)(C)c1ccc(C(=O)CCCN2CCC(OC(c3ccccc3)c3ccccc3)CC2)cc1 | 913
61 | Nc1cc(=O)[nH]c(N)n1 | 10300
62 | CC(=O)[C@@]1(O)CC[C@H]2[C@@H]3CCC4=CC(=O)CC[C@]4(C)[C@H]3CC[C@@]21C | 8690 and 10400
63 | COc1cc(C=O)ccc1O | 8590
64 | COC(=O)C1=C(C)NC(C)=C(C(=O)OC(C)(C)CN(C)CCC(c2ccccc2)c2ccccc2)C1c1cccc([N+](=O)[O-])c1 (stereo not drawn) | 1570 and 5160
65 | CCC(=O)c1ccc2c(c1)N(CCCN(C)C)c1ccccc1S2 | 2180
66 | COC(=O)C(c1ccccc1Cl)N1CCc2sccc2C1 (stereo not drawn) | 8290
67 | OCCN1CCN(CCCN2c3ccccc3C=Cc3ccccc32)CC1 | 8590
68 | CCNC(=O)N1CCN(CCCC(c2ccc(F)cc2)c2ccc(F)cc2)CC1 | 6940
69 | C(=C\c1ccccc1)/CN1CCN(C(c2ccccc2)c2ccccc2)CC1 | 7950 and 9460
70 | Nc1cccc2c1CN(C1CCC(=O)NC1=O)C2=O (stereo not drawn) | 8190
71 | COC(=O)[C@@H](N)Cc1ccc(O)c(O)c1 | 10200
72 | CCCCc1ncc(/C=C(\Cc2cccs2)C(=O)O)n1Cc1ccc(C(=O)O)cc1 | 9790 and 10900
73 | O=C(O)CN(CCOCCOCCN(CC(=O)O)CC(=O)O)CC(=O)O | 10400
74 | CCCCCCCCCCCCCCC[C@H](O)[C@@H](N)CO | 5600
75 | O=C(O)CP(=O)(O)O | 9930
76 | N[C@@H](COP(=O)(O)O)C(=O)O | 9680 and 8570
77 | O=S(=O)(O)Oc1ccc(C(c2ccc(OS(=O)(=O)O)cc2)c2ccccn2)cc1 | 9690
78 | CCN(CC)CCCN(c1ccccc1)C1Cc2ccccc2C1 | 7530
